This is an account of results in ChEMBL document CHEMBL1157539, “Thousands of chemical starting points for antimalarial lead identification” (Nature, 2010).

Broadly, the Inhibition is how much of the control response was suppressed. Lower therefore signals a response near the control.

The test system of this assay is Plasmodium falciparum. As to the kind of experiment: GSK_TCMDC: Inhibition of Plasmodium falciparum 3D7 in whole red blood cells, using parasite LDH activity as an index of growth. Test compounds present at 2uM. It counts as functional.
`CCCCCCNC(=O)C1Cc2c([nH]c3ccc(Br)cc23)C2(CCN(Cc3ccccc3)CC2)N1` (stereo not given) displayed an Inhibition of 100%.

For `CCCCCN1CCCC(CNS(=O)(=O)c2cccc(C(=O)Nc3ccc(C(F)(F)F)cc3)c2)C1.O=C(O)C(F)(F)F` (stereo not given), the Inhibition was 96%.

`COc1ccc2nc3cc(Cl)ccc3c(Nc3ccc(Sc4ccc(Nc5c6ccc(Cl)cc6nc6ccc(OC)cc56)cc4)cc3)c2c1.Cl` came in with an Inhibition of 92%.

Regarding `COc1ccc(CCN(C)CCCOc2ccc(NC(=O)COc3cccc4sc5ccccc5c(=O)c34)cc2)cc1OC`, the Inhibition worked out at 94%.

On to `O=C(Nc1ccc(-c2ccc(-c3nc4ccccc4[nH]3)s2)cc1)c1ccncc1`, for which the Inhibition is given as 94%.

With `COc1ccc2nccc([C@@H](O)CN3CCC(NCc4cc5cccnc5[nH]4)CC3)c2n1.O=C(O)C(=O)O`, the Inhibition was 90%.

Take `O=C(N[C@@H](Cc1ccccc1)C(=O)NC1CCCCCC1)c1ccc(O)c(-c2cccc(C(F)(F)F)c2)c1`: the Inhibition stood at 98%.

Turning to `CCOC(=O)c1[nH]c2cc(Cl)cc(Cl)c2c1/C=C/C(=O)Nc1ccc(-c2cnc(NC(C)=O)[nH]2)cc1`, the Inhibition came to 100%.

`CCCCOc1ccc(C(=O)C(CCC(CNC(C)(C)C)C(=O)c2ccc(OCCCC)cc2)CNC(C)(C)C)cc1.Cl` (stereo not given) returned an Inhibition of 94%.

`COC(=O)c1sc2ccccc2c1NC(=O)c1ccc(C)c(C)c1` yielded an Inhibition of 88%.

Regarding `CC(C)(CNC(=O)[C@@H]1CCCN(CCOc2ccc(F)c(F)c2)C1)c1nc(-c2ccc(Cl)c(O)c2)c(-c2ccncc2)[nH]1.Cl`, the Inhibition was determined as 100%.

`CCOC(=O)CCCCOc1c(OC)cc(Cc2cnc(N)nc2N)cc1OC` yielded an Inhibition of 95%.

In turn, `Cc1ccc2c(-c3ccc([N+](=O)[O-])o3)cc(C)nc2c1` showed an Inhibition of 95%.

Take `Cc1oc(-c2cccc(Oc3ccccc3)c2)nc1CN(Cc1cnn(C)c1)C(C)C`: the Inhibition was determined as 89%.

Molecule `CN1CCC(NCc2ccc(-c3cnc(NCc4ccccc4)nc3)cc2)CC1.O=C(O)C(F)(F)F` came in with an Inhibition of 91%.

`CCOc1ccc2nc3cc([N+](=O)[O-])ccc3c(N)c2c1` showed an Inhibition of 99%.

Turning to `Cc1cc(NCCC(=O)NCc2cccc(F)c2)nc(NCCc2ccc(F)cc2)n1.O=C(O)C(F)(F)F`, the Inhibition is given as 89%.

For the molecule `COc1ccc2nccc(N(C)CC3(O)CCC(NCc4cc5c(cn4)OCCO5)CC3)c2n1.Cl` (stereo not given), the Inhibition is 99%.

Turning to `CCCCN1CC[C@@H](CCC(O)c2cc(OCCC)nc3ccc(OC)cc23)[C@@H](CC)C1.O=C(O)C(=O)O` (stereo not given in full), the Inhibition came out at 100%.

On to `O=C(Nc1cccc(OCc2ccccc2)c1)c1ccc(CN2CCC(Cc3ccccc3)CC2)cc1`, for which the Inhibition is 100%.

Take `Nc1ccc(Oc2ccc(Cc3cnc(N)nc3N)cc2)cc1`: the Inhibition is on record as 86%.

Turning to `COc1ccc(N2CCN(CCCCNC(=O)c3ccc(NC(=O)c4cc(C(F)(F)F)cc(C(F)(F)F)c4)cc3)CC2)cc1OC`, the Inhibition is given as 100%.

Consider `O=C(Nc1ccc(-c2nc3ccccc3[nH]2)cc1)c1ccc(S(=O)(=O)N2CCCCCC2)cc1`, for which the Inhibition is given as 97%.

`COc1ccc(CCNCc2cc3c(C(C)(C)C)nn(-c4ccc(Cl)cc4)c3[nH]c2=O)cc1OC` showed an Inhibition of 100%.

Regarding `COc1cccc(OC)c1CN1CCC(N(C)CCCCCCCCCN2CCC(OC(=O)Nc3ccccc3-c3ccccc3)CC2)CC1`, the Inhibition was found to be 98%.

On to `CN(C)CCCN(C)c1cccc2c1nc(-c1cccnc1)n2CCNCc1ccccc1.O=C(O)C(F)(F)F`, for which the Inhibition came to 89%.

Molecule `COc1ccccc1C1CCN(C2CCC(NC(=O)/C=C/c3cc(C(F)(F)F)cc(C(F)(F)F)c3)CC2)CC1` (stereo not given) registered an Inhibition of 92%.

`COc1cccc(CC(=O)N2CCC(n3c(C)nc4ccc(F)cc43)CC2)c1`: the Inhibition is 100%.

Molecule `Cc1ccc(C(NC(=O)C2CCCCC2)c2ccc3cccnc3c2O)cc1` (stereo not given) gave an Inhibition of 91%.

`CC(=O)O.CC(C)c1ccc(C2CCN(CCCCNC(=O)c3ccc(NC(=O)c4ccc(C(F)(F)F)cc4)cc3)CC2)c(O)c1`: the Inhibition turned out to be 99%.

Regarding `COCCN1CCN(Cc2ccc(-c3ccc(-c4nc5cccc(C)c5[nH]4)s3)cc2)CC1.O=C(O)C(F)(F)F`, the Inhibition was 95%.

As to `Cc1[nH]c(C)c(-c2ccc(OCc3cc(F)cc(F)c3)nc2)c(=O)c1Cl`, the Inhibition amounted to 97%.

`CC(=O)N[C@@H]1c2cc(C(C)=O)ccc2OC(C)(C)[C@@H]1O` registered an Inhibition of 97%.

Molecule `OC(COc1ccccc1-c1nc2ccccc2o1)CN1CCCN(CCc2ccccc2)CC1` (stereo not given) yielded an Inhibition of 97%.

As to `O=C(NC1CCN(Cc2ccccc2)CC1)c1ccc(-c2nc3cc(Cl)c(F)cc3[nH]2)cc1`, the Inhibition was determined as 100%.
